In PubChem BioAssay (Tox21):
Inconclusive results are not listed. The source made the active and inactive calls. Unless noted, calls follow the shape of the dose curve; as a rule, active = well fitted curve in the direction sought with a large enough effect in the repeat runs; inconclusive = weak or mixed curves; inactive = no such curve, though single readings can be large; an effect the other way counts as inactive or inconclusive.

Tests used:
[1] = qHTS assay for small molecule agonists of the p53 signaling pathway (AID 651631; calls by dose curve; also: nearly all actives have a fitted effect of over 15% in size)
Summary of the method: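 Read-out is beta-lactamase FRET fluorescence measured 2 h after substrate addition at room temperature, in HCT-116 cells with a p53 response element-driven reporter exposed to compounds for 16 h at 37 °C.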

[2] = qHTS assay for small molecules that induce genotoxicity in human embryonic kidney cells expressing luciferase-tagged ATAD5 (AID 651632); also: nearly all actives have a fitted effect of over 15% in size
Summary of the method: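 A rise in luciferase signal from ATAD5-tagged HEK293T cells marks genetic stress. Cells were exposed to compounds for 16 hr at 37C, 5% CO2, then luciferase was quantified after a 30 min room-temperature incubation with Amplite.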

[3] = qHTS assay for small molecule agonists of the p53 signaling pathway - cell viability (AID 651633; calls by dose curve;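 also: p53RE-bla HCT reporter cells with a stable beta-lactamase p53 reporter; series mostly up to about 83 µM; nearly all actives have a fitted effect of over 30% in size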)
Summary of the method: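 p53RE-bla cells were treated with compound for 16 hours at 37 C. Cytotoxicity was then measured as CellTiter-Glo luminescence after 30 min at room temperature.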

[4] = qHTS assay for small molecules that induce genotoxicity in human embryonic kidney cells expressing luciferase-tagged ATAD5 - cell viability (AID 651634; calls by dose curve; also: nearly all actives have a fitted effect of over 25% in size)
Summary of the method: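 Cytotoxicity counter-readout: after 15.5 hr compound treatment at 37C, live-cell protease activity in ATAD5-luciferase HEK293T cells measured by CellTiter-Fluor fluorescence, 30 min development at 37C.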

[5] = qHTS assay for small molecule disruptors of the mitochondrial membrane potential - cell viability (AID 720634; calls by dose curve;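 also: human HepG2 liver cancer cells; series mostly up to about 83 µM; nearly all actives have a fitted effect of over 20% in size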)
Summary of the method: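 Cytotoxicity was quantified from ATP content by CellTiter-Glo luminescence in the same wells as the MMP dye read-out. HepG2 (2,000 cells/well) were plated overnight and exposed to compounds for 1 hr at 37 C.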

[6] = qHTS assay for small molecule disruptors of the mitochondrial membrane potential (AID 720635)
Summary of the method: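 HepG2 cells exposed to compound 1 hr at 37C, then Mito-MPS dye 30 min. Ratio read of aggregate (540/590 nm) versus monomer (490/535 nm) fluorescence.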

[7] = qHTS assay to test for compound auto fluorescence at 590 nm (red) in HepG2 cells (AID 720674)
Summary of the method: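 HepG2 cells, 2,000 per well in MEM with 10% FBS, attached overnight at 37 C, then got 23 nL compound or DMSO. After 1 hr at 37 C, 5% CO2, red fluorescence was read at 540/590 nm against Rose Bengal sodium as reference.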

[8] = qHTS assay to test for compound auto fluorescence at 535 nm (green) in HepG2 cells (AID 720675)
[9] = qHTS assay to test for compound auto fluorescence at 460 nm (blue) in HEK293 cells (AID 720678)
Summary of the method: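 Intrinsic compound fluorescence is recorded in live HEK293 cultures after overnight incubation at 37C, 5% CO2, using excitation 405 nm and emission 460 nm. Values are referenced to triamterene.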

[10] = qHTS assay to test for compound auto fluorescence at 590 nm (red) in HEK293 cells (AID 720679)
Summary of the method: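 Red autofluorescence, HEK293 cells: 2,000 cells/well; attach 4-5 hr 37C; add 23 nL cpd or DMSO; incubate o/n 37C 5% CO2; read Ex540/Em590; Rose Bengal sodium reference.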

[11] = qHTS assay to test for compound auto fluorescence at 460 nm (blue) in HEK293 cell free culture (AID 720681)
Summary of the method: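 Compounds were added to cell-free DMEM with 10% FBS and fluorescence read directly. The blue channel used 405 nm excitation and 460 nm emission, with triamterene as the reference fluorophore.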

[12] = qHTS assay to test for compound auto fluorescence at 535 nm (green) in HEK293 cell free culture (AID 720682)
Summary of the method: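 Fluorescein serves as the green reference fluorophore; each compound's intrinsic emission at 535 nm (excitation 485 nm) is reported as an equivalent amount of that dye, measured in serum-containing DMEM without cells.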

[13] = qHTS assay to test for compound auto fluorescence at 590 nm (red) in HEK293 cell free culture (AID 720683)
Summary of the method: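 Cell-free wells of DMEM with 10% FBS received compound, and intrinsic fluorescence was read at excitation/emission 540/590 nm. Values expressed as equivalence to Rose Bengal sodium.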

[14] = qHTS assay to test for compound auto fluorescence at 590 nm (red) in HepG2 cell free culture (AID 720684)
Summary of the method: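 Auto fluorescence equivalency versus Rose Bengal sodium, red channel Ex/Em 540/590 nm; compounds in cell-free MEM/10% FBS; DMSO vehicle control.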

[15] = qHTS assay to test for compound auto fluorescence at 460 nm (blue) in HepG2 cell free culture (AID 720685)
Summary of the method: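 Cell-free plates of MEM plus 10% FBS received 23 nL compound or DMSO vehicle; blue-channel (405/460 nm) intensity scored against triamterene as reference fluorophore.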

[16] = qHTS assay to test for compound auto fluorescence at 535 nm (green) in HepG2 cell free culture (AID 720686)
[17] = qHTS assay to test for compound auto fluorescence at 460 nm (blue) in HepG2 cells (AID 720687)
Summary of the method: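 HepG2 cells in MEM with 10% FBS, attached overnight at 37 C, were exposed to compound or DMSO for 1 hr at 37 C, 5% CO2. Blue fluorescence was read at 405/460 nm, with triamterene as reference fluorophore.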

[18] = molecular target: Glucocorticoid receptor (Homo sapiens) (UniProt P04150); assay: qHTS assay to identify small molecule agonists of the glucocorticoid receptor (GR) signaling pathway (AID 720691; active = well fitted activation curve with a large enough effect in the signal ratio in the repeat runs, not every such curve was filed as active; the % refers to the signal ratio)
Summary of the method: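 Agonist-mode qHTS in HeLa cells stably expressing a glucocorticoid-response-element beta-lactamase reporter. Fluorescence intensity read with FRET substrate (2 h, room temperature) after 18 h compound treatment at 37 C.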

[19] = molecular target: Glucocorticoid receptor (Homo sapiens) (UniProt P04150); assay: qHTS assay to identify small molecule antagonists of the glucocorticoid receptor (GR) signaling pathway (AID 720692; active = well fitted inhibition curve with a large enough effect in the signal ratio in the repeat runs, not every such curve was filed as active; the % refers to the signal ratio)
Summary of the method: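 Inhibition of dexamethasone-driven (5 nM final) beta-lactamase expression was measured in GRE-reporter HeLa cells over 18 h at 37C. Fluorescence was read after 2 h with the B/G FRET substrate at room temperature.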

[20] = qHTS assay to test for compound auto fluorescence at 535 nm (green) in HEK293 cells (AID 720680)
% is scaled to controls: 0 for no effect and ±100 for the full control effect.

Chain of Glucocorticoid receptor (Homo sapiens) (P04150 whole entry, looked up): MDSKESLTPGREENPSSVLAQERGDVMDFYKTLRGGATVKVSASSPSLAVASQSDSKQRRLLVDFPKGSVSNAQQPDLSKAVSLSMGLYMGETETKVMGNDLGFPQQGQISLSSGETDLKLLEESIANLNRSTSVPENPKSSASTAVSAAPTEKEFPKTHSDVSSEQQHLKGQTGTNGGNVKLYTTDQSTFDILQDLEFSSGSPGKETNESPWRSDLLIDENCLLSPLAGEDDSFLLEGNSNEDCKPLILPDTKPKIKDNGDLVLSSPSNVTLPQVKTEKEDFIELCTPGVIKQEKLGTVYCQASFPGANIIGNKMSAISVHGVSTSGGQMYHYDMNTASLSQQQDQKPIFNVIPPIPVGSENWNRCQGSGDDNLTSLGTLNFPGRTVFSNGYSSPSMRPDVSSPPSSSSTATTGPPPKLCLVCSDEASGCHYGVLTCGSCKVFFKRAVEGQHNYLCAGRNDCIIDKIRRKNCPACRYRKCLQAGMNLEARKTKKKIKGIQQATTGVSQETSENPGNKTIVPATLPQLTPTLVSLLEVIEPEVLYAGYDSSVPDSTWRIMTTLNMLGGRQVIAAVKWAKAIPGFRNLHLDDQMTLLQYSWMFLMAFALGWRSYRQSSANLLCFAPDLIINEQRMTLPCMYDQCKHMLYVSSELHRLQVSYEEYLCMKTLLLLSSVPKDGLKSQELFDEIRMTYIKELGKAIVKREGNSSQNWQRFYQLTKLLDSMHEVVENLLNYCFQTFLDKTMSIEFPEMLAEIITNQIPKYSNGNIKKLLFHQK

FC(F)(F)C(F)(F)C(F)(F)C(F)(F)C(F)(F)C(F)(F)C(F)(F)C(F)(F)C(F)(F)C(F)(F)F
inactive: activation [1] -5.47% [at 8.3 µM] | activation [2] 3.4% [at 8.08 µM] | activity change, negative = cytotoxicity [3] -19.5% [at 8.08 µM] | activity, negative = cytotoxicity [4] 13.6% [at 8.08 µM] | activity change, negative = cytotoxicity [5] 3.63% [at 8.08 µM] | ratio activity, negative = MMP loss [6] 21.5% [at 8.08 µM] | fluorescence, relative to Rose Bengal [7] 0.158% [at 9.17 µM] | fluorescence, % of fluorescein control [8] -0.0906% [at 9.17 µM] | fluorescence, % of triamterene [9] -0.0034% [at 9.17 µM] | fluorescence, % of fluorescent control [10] -0.155% [at 9.17 µM] | fluorescence, % of fluorescent control [11] -0.0458% [at 9.17 µM] | activity change [12] 0.0023% [at 9.17 µM] | fluorescence, % of fluorescent control [13] -0.0476% [at 9.17 µM] | fluorescence, % of Rose Bengal [14] -0.199% [at 9.17 µM] | fluorescence, % of fluorescent control [15] -0.151% [at 9.17 µM] | fluorescence, % of fluorescein control [16] 0.0369% [at 9.17 µM] | fluorescence, % of fluorescent control [17] 0.105% [at 9.17 µM] | activation [18] -0.303% [at 6.9 µM] | activity change, negative = inhibition [19] -11.7% [at 7.04 µM]

C=C(C)C(=O)NCCC[N+](C)(C)C
inactive: Potency [1] | Potency [2] | Potency [3] | Potency [4] | Potency [5] | Potency [6] | outcome [7] | outcome [8] | Potency [9] | outcome [10] | outcome [20] | Potency [11] | outcome [12] | outcome [13] | outcome [14] | Potency [15] | outcome [16] | Potency [17] | Potency [18] | Potency [19]

NS(=O)(=O)c1cc2c(cc1C(F)(F)F)NC(Cc1ccccc1)NS2(=O)=O (configuration not stated)
inactive: Potency [1] | Potency [2] | Potency [3] | Potency [4] | Potency [5] | fluorescence, relative to Rose Bengal [7] 0.0251% [at 18.6 µM] | fluorescence, % of fluorescein control [8] -0.0381% [at 18.6 µM] | fluorescence, % of triamterene [9] 0.0799% [at 18.6 µM] | fluorescence, % of fluorescent control [10] 0.307% [at 18.6 µM] | fluorescence, % of fluorescein [20] 0.103% [at 18.6 µM] | fluorescence, % of fluorescent control [11] 0.419% [at 18.6 µM] | activity change [12] 0.196% [at 18.6 µM] | fluorescence, % of fluorescent control [13] 0.0682% [at 18.6 µM] | fluorescence, % of Rose Bengal [14] -0.15% [at 18.6 µM] | fluorescence, % of fluorescent control [15] -0.0286% [at 18.6 µM] | fluorescence, % of fluorescein control [16] -0.0871% [at 18.6 µM]

Nc1cc(C(Cl)=C(Cl)Cl)c(S(N)(=O)=O)cc1S(N)(=O)=O
inactive: Potency [1] | Potency [2] | Potency [3] | Potency [4] | Potency [5] | Potency [6] | outcome [7] | outcome [8] | Potency [9] | outcome [10] | outcome [20] | Potency [11] | outcome [12] | outcome [13] | outcome [14] | Potency [15] | outcome [16] | Potency [17] | Potency [18] | Potency [19]

CCC(C(=O)NC(N)=O)c1ccccc1 (configuration not stated)
inactive: Potency [1] | Potency [2] | Potency [3] | Potency [4] | Potency [5] | Potency [6] | outcome [7] | outcome [8] | Potency [9] | outcome [10] | outcome [20] | Potency [11] | outcome [12] | outcome [13] | outcome [14] | Potency [15] | outcome [16] | Potency [17] | Potency [18] | Potency [19]

CCCCCCCCCCCCI
inactive: Potency [1] | Potency [2] | Potency [3] | Potency [4] | Potency [5] | Potency [6] | outcome [8] | Potency [9] | outcome [10] | outcome [20] | Potency [11] | outcome [12] | outcome [13] | outcome [14] | Potency [15] | outcome [16] | Potency [17] | Potency [18] | Potency [19]

C#CC(C)(O)CC(C)C (configuration not stated)
inactive: Potency [1] | Potency [2] | Potency [3] | Potency [4] | Potency [5] | Potency [6] | outcome [7] | outcome [8] | Potency [9] | outcome [10] | outcome [20] | Potency [11] | outcome [12] | outcome [13] | outcome [14] | Potency [15] | outcome [16] | Potency [19]
